# Results reported in the supplement of paper PMC8728848.
# The full list was thinned out, with the strongest signals kept by preference.
# Columns and labels:
# Experiment in all cases: glycan array binding signal (z-score within array); higher = stronger binding
# Details in all cases: glycan notation: IUPAC condensed, linker removed
# [1] = system: GlcNAc(b1-3)Gal(b1-4)GlcNAc(b1-3)Gal(b1-4)GlcNAc(b1-3)Gal(b1-4)GlcNAc(b1-2)Man(a1-3)[GlcNAc(b1-3)Gal(b1-4)GlcNAc(b1-3)Gal(b1-4)GlcNAc(b1-3)Gal(b1-4)GlcNAc(b1-2)Man(a1-6)]Man(b1-4)GlcNAc(b1-4)GlcNAc
# Procedure, shortened: (§1)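 Glycan array data came from 3228 arrays in the Consortium for Functional Glycomics database, and only arrays with an available protein sequence were kept. Glycan names were put into IUPAC-condensed notation, and columns mapping to the same glycan were averaged. The binding signal is a within-array Z-score, averaged across arrays of one protein sequence run at different concentrations or buffers and across linkers. A negative Z-score can be read as non-binding.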
# [2] = system: GlcNAc(b1-2)[GlcNAc(b1-6)]Man(a1-6)[GlcNAc(b1-2)Man(a1-3)]Man(b1-4)GlcNAc(b1-4)GlcNAc
# Procedure, shortened: as §1
# [3] = system: GlcNAc(b1-2)[GlcNAc(b1-6)]Man(a1-6)[GlcNAc(b1-2)Man(a1-3)]Man(b1-4)GlcNAc(b1-4)[Fuc(a1-6)]GlcNAc
# Procedure, shortened: as §1
# [4] = system: GlcNAc(b1-3)Gal(b1-4)GlcNAc(b1-2)[GlcNAc(b1-3)Gal(b1-4)GlcNAc(b1-6)]Man(a1-6)[GlcNAc(b1-3)Gal(b1-4)GlcNAc(b1-2)Man(a1-3)]Man(b1-4)GlcNAc(b1-4)GlcNAc
# Procedure, shortened: as §1
# [5] = system: GlcNAc(b1-3)Gal(b1-4)GlcNAc(b1-3)Gal(b1-4)GlcNAc(b1-2)[GlcNAc(b1-3)Gal(b1-4)GlcNAc(b1-3)Gal(b1-4)GlcNAc(b1-6)]Man(a1-6)[GlcNAc(b1-3)Gal(b1-4)GlcNAc(b1-3)Gal(b1-4)GlcNAc(b1-2)Man(a1-3)]Man(b1-4)GlcNAc(b1-4)[Fuc(a1-6)]GlcNAc
# Procedure, shortened: as §1
# [6] = system: GlcNAc(b1-3)Gal(b1-4)GlcNAc(b1-3)Gal(b1-4)GlcNAc(b1-3)Gal(b1-4)GlcNAc(b1-2)[GlcNAc(b1-3)Gal(b1-4)GlcNAc(b1-3)Gal(b1-4)GlcNAc(b1-3)Gal(b1-4)GlcNAc(b1-6)]Man(a1-6)[GlcNAc(b1-3)Gal(b1-4)GlcNAc(b1-3)Gal(b1-4)GlcNAc(b1-3)Gal(b1-4)GlcNAc(b1-2)Man(a1-3)]Man(b1-4)GlcNAc(b1-4)[Fuc(a1-6)]GlcNAc
# Procedure, shortened: as §1
# [7] = system: GlcNAc(b1-3)Gal(b1-4)GlcNAc(b1-3)Gal(b1-4)GlcNAc(b1-3)Gal(b1-4)GlcNAc(b1-3)Gal(b1-4)GlcNAc(b1-2)Man(a1-3)[GlcNAc(b1-3)Gal(b1-4)GlcNAc(b1-3)Gal(b1-4)GlcNAc(b1-3)Gal(b1-4)GlcNAc(b1-3)Gal(b1-4)GlcNAc(b1-2)Man(a1-6)]Man(b1-4)GlcNAc(b1-4)GlcNAc
# Procedure, shortened: as §1
# [8] = system: GlcNAc(b1-3)Gal(b1-4)GlcNAc(b1-3)Gal(b1-4)GlcNAc(b1-3)Gal(b1-4)GlcNAc(b1-3)Gal(b1-4)GlcNAc(b1-2)[GlcNAc(b1-3)Gal(b1-4)GlcNAc(b1-3)Gal(b1-4)GlcNAc(b1-3)Gal(b1-4)GlcNAc(b1-3)Gal(b1-4)GlcNAc(b1-6)]Man(a1-6)[GlcNAc(b1-3)Gal(b1-4)GlcNAc(b1-3)Gal(b1-4)GlcNAc(b1-3)Gal(b1-4)GlcNAc(b1-3)Gal(b1-4)GlcNAc(b1-2)Man(a1-3)]Man(b1-4)GlcNAc(b1-4)[Fuc(a1-6)]GlcNAc
# Procedure, shortened: as §1
# [9] = system: GlcNAc(b1-3)Gal(b1-4)GlcNAc(b1-3)Gal(b1-4)GlcNAc(b1-2)Man(a1-3)[GlcNAc(b1-3)Gal(b1-4)GlcNAc(b1-3)Gal(b1-4)GlcNAc(b1-2)Man(a1-6)]Man(b1-4)GlcNAc(b1-4)GlcNAc
# Procedure, shortened: as §1
# [10] = system: GlcNAc(b1-3)Gal(b1-4)GlcNAc(b1-6)[GlcNAc(b1-3)Gal(b1-3)]GalNAc
# Procedure, shortened: as §1
substance,measurement,setting,value
AgI/II Vhelical-GFP (Streptococcus mutans),glycan array binding signal (z-score),[1],0.722
"Wza (Escherichia coli), P0A930",glycan array binding signal (z-score),[2],0.119
AgI/IIC123-GFP (Streptococcus mutans),glycan array binding signal (z-score),[3],-0.127
same,glycan array binding signal (z-score),[4],0.224
same,glycan array binding signal (z-score),[5],5.15
same,glycan array binding signal (z-score),[1],3.88
same,glycan array binding signal (z-score),[6],9
same,glycan array binding signal (z-score),[7],-0.201
same,glycan array binding signal (z-score),[8],7.4
"SiiE (Salmonella typhimurium), A0A0H3NVH0",glycan array binding signal (z-score),[2],3.14
LcI (Legionella pneumophila),glycan array binding signal (z-score),[9],3.83
same,glycan array binding signal (z-score),[10],-0.064
Actinohivin (Actinomycete K97),glycan array binding signal (z-score),[5],0.545
